B2AR arrestin: beta2AR (human) beta-arrestin recruitment activity | 0.02% of 330,000 active | beta-arrestin recruitment to beta2AR, cell-based reporter | P07550 | Potency, µM (top dose mostly 46.1 µM), for inactives: top-dose activation, usual class: activators | AID 492947;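 further: potency means the concentration at half of the fitted maximal effect; 0% = DMSO controls and full agonism = EC100 isoproterenol or metaproterenol; nearly all actives have a fitted effect of over 65% in size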
TSHR antag: antagonists of human thyroid stimulating hormone receptor | P16473 | TSHR-expressing cells, TSH-stimulated cAMP HTRF, 2 h; active compounds read low | activity change, negative = inhibition, % at 11.5 µM | 0.2% of 330,000 active;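 active means activity change below a set negative limit, meaning inhibition stronger than a set level, cut at about -70% in these data; inconclusive means activity change between two set negative limits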
Target sequence (P16473 whole entry, looked up): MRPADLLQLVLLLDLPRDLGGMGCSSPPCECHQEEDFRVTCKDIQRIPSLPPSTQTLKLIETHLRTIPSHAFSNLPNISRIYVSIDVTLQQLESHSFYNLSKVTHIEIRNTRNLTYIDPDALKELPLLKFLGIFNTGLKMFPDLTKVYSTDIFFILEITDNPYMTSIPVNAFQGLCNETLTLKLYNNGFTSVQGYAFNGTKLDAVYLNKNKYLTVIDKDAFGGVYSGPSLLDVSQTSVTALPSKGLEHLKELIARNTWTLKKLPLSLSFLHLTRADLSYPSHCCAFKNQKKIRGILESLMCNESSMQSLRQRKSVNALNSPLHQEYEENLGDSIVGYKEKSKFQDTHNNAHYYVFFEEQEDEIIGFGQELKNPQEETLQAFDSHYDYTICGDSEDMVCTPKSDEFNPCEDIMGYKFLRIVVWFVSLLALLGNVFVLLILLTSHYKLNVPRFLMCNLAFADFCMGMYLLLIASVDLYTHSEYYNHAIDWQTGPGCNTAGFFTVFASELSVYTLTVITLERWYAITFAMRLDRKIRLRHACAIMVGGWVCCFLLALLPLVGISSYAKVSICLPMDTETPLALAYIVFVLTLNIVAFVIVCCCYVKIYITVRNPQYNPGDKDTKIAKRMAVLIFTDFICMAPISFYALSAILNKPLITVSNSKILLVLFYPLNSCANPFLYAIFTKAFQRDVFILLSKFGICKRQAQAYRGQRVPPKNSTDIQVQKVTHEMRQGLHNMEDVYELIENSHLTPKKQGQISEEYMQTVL
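Read-out is FRET at 665 nm (cryptate excitation 337 nm) from a cryptate-tagged anti-cAMP antibody, competed by cell cAMP against cAMP-d2. Compounds are tested on freshly harvested TSHR cells challenged with 4nM TSH (EC80) for 2 hours at 37 deg C.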
RORg inh: ROR gamma (mouse) transcription inhibition. 5.4% of 310,000 active. AID 2551. Drosophila S2 Gal4-RORgamma UAS-luciferase reporter, 20 h. Potency, µM (doses to about 53.6 µM), without a hit: at the top dose activity change, negative = inhibition, actives largely listed as inhibitors; further: potency means the concentration at half of the fitted maximal effect; nearly all actives have a fitted effect of over 60% in size
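A Gal4/UAS one-hybrid system in insect cells: metallothionein-promoter Gal4–ROR gamma fusion plus Photinus luciferase reporter. Copper sulfate 700 uM final, 20 hr ambient incubation, luminescent detection after 10 min with reagent.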
VP16 counter: inhibits Gal4-VP16 luciferase reporter, ROR gamma counter-screen. Drosophila S2 Gal4-VP16 UAS-luciferase, luminescence, 20 h. Potency, µM (series often up to 53.6 µM), for the others: at the highest dose activity, negative = inhibition, most hits filed as inhibitors. 3.5% of 310,000 active. AID 2546;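 further: Gal4-VP16 expression switched on by copper sulfate through the metallothionein promoter; potency means the concentration at half of the fitted maximal effect; nearly all actives have a fitted effect of over 50% in size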
ELG1 DNA repair: ELG1-dependent DNA repair inhibition. Potency, µM (doses to about 46.1 µM), for the others: at the top dose activity change, negative = inhibition, actives largely listed as inhibitors. AID 504467. HEK293T ELG1-luciferase reporter, luminescence, 16 h; DNA damage induced by 5-fluorouridine. 2.3% of 330,000 active; further: potency means the concentration at half of the fitted maximal effect; nearly all actives have a fitted effect of over 55% in size
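In this reporter screen, reduction of luminescence relative to DMSO vehicle indicated activity. Compounds and 5-fluorouridine were added together to 2,000 cells per well, incubated for 16 hr at 37 °C, then developed with ONE-Glo.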
An asterisk follows results filed as active; ? = inconclusive; . = not tested or not shown. Shown are actives, neighbours in structure and some others; about 7.5% of the full set was active somewhere. Unless noted, the call rests on the fitted dose curve; in most records, active means well fitted curve in the direction sought with a large enough effect; inconclusive means small, poorly fitted or top-dose-only effect, or another doubt; inactive means no such curve, though single readings can be large; an effect the other way counts as inactive or inconclusive. Unless noted, on the % scale 0 is the no-effect control and ±100 the full control effect.

SMILES	B2AR arrestin	TSHR antag	RORg inh	VP16 counter	ELG1 DNA repair
CCN(CC)c1ccc(/C=N/NC(=O)c2cccc(S(=O)(=O)N3CCOCC3)c2)cc1	-1.2%	-9.4	15.8µM*	?	?
COc1ccc(CNC(=O)/C=C/c2cc([N+](=O)[O-])ccc2OC(F)F)cc1OC	0.0%	-8.6	-9.5%	-2.7%	20.6µM*
CC1(C)S[C@H]2C(NC(=O)[C@@H](N)c3ccc(O)cc3)C(=O)N2[C@@H]1C(=O)O (stereo partly specified)	.	.	-11.6%	1.0%	.
COc1cccc(-c2ocnc2C(=O)Nc2ccc(N3CCOCC3)cc2N2CCOCC2)c1	-0.2%	-5.9	-3.8%	-3.1%	18.3µM*
COC(=O)c1sccc1NC(=S)Nc1ccc(OC)cc1	-0.3%	-4.2	6.31µM*	14.1µM*	16.2%
Cc1ccc(S(=O)(=O)NNC2=NS(=O)(=O)c3ccccc32)c(C)c1	-0.2%	10.6	10µM*	-28.1%	5.6%
COC(=O)c1ccc(C(NC(=O)OCc2ccccc2)/C(F)=C/[C@@H](C)C(=O)Nc2ccc(OC)cc2)cc1 (stereo partly specified)	.	.	20µM*	?	.
COc1ccc(N(C)S(=O)(=O)c2cccc(C(=O)Nc3ccc(-n4cnnn4)cc3)c2)cc1	0.4%	-32.4	?	?	18.4µM*
CC/C(=N\NC(=S)Nc1ccc(OC)cc1)c1ccc(OC(F)F)cc1	-1.8%	-5.0	12.6µM*	?	-14.9%
CCOc1ccc(C2Sc3ccccc3NC3=C2C(=O)OC3)cc1 (stereo unspecified)	0.1%	15.3	20.6%	0.2%	?
O=C(Nc1ccccn1)C1CCCN(c2ncnc3c2nc2n3CCCCC2)C1 (stereo unspecified)	-1.0%	-7.2	-4.1%	7.4%	-26.8%
CCOc1ccccc1CNC(=O)C1CCN(C(=O)c2sccc2-n2cccc2)CC1	0.4%	10.3	19.7%	-10.7%	13µM*
CCN1CCN(C(=O)c2ccc(-c3nc4ccccc4s3)s2)CC1	-0.9%	4.3	16.3%	0.1%	?
CCOC(=O)Cc1csc(NC(=S)NC(=O)c2ccc(C)cc2)n1	-0.6%	-6.5	5.01µM*	8.91µM*	?
CCCn1c(Cc2ccccc2)n[nH]c1=S	0.2%	-0.6	15.8µM*	?	-4.0%
CCNc1ncc2ncc(=O)n(Cc3cccs3)c2n1	.	.	-29.2%	2.8%	.
CC(=O)CCOC1CCCCO1 (stereo unspecified)	.	.	8.6%	3.6%	.
CCN(CC)CCNc1ncnc2c1sc1nc(N3CCCC3)c3c(c12)CC(C)(C)OC3	-0.3%	12.9	11.2µM*	?	?
O=C(O)c1ccccc1	-0.9%	-4.9	-19.1%	-17.8%	1.1%
Cc1ccccc1C(=O)N1CCc2c([nH]c3ccccc23)C1C(F)(F)F (stereo unspecified)	-0.1%	2.1	0.6%	6.7%	13µM*
CC(C)Oc1ccc(C(=O)Nc2nnc(C3=COCCO3)o2)cc1	-0.7%	.	.	.	?
O=C(Nc1ccc(Br)cc1)C1CCCC1	-0.7%	3.5	-21.2%	1.2%	6.3%
Cc1ccc(S(=O)(=O)/N=C2/C=C(C3C(=O)CC(C)(C)CC3=O)C(=O)c3ccccc32)cc1	0.0%	3.7	11.2µM*	?	?
COc1cc2c(c(OC)c1OC)-c1c(cc3c(c1OC)OCO3)CC(C)C(C)(O)C2OC(=O)c1ccccc1 (stereo unspecified)	.	.	35.1%	3.5%	.
S=C(NCCc1ccccc1)Nc1ccc(Br)cn1	7.3%	-2.4	0.282µM*	5.01µM*	-4.0%
SMILES	B2AR arrestin	TSHR antag	RORg inh	VP16 counter	ELG1 DNA repair
S=C(NCC1CCCO1)Nc1ccccc1 (stereo unspecified)	-0.7%	-0.8	11.2µM*	-3.1%	-6.0%
CC1CCN(S(=O)(=O)c2ccc3c(c2)N(C)C(=O)CC(=O)N3C)CC1	0.2%	39.6	-25.5%	-0.9%	0.9%
O=C(c1ccco1)N1CCN(C(=O)c2cc(-c3ccccc3)nc3ccccc23)CC1	0.4%	-3.1	28.8%	11.5%	?
CC1=NN(c2ccccc2)C(=O)C1C=Nc1ccc(N(C)C)cc1 (stereo unspecified)	-1.0%	?	-26.1%	-4.4%	6.51µM*
CCOC(=O)CC(CC(C)=O)C(=O)OCC (stereo unspecified)	.	.	15.9%	0.9%	.
O=S(=O)(Nc1nc2ccc(Cl)cc2s1)c1cccs1	-0.1%	-25.1	32.4%	?	?
Cc1cc(C(F)(F)F)nn1Cc1n[nH]c(=S)n1Cc1ccccc1	0.3%	8.3	?	6.31µM*	-8.1%
Cc1c(Cl)cccc1NC(=S)/C(=C(\[O-])c1ccc(Cl)s1)[n+]1ccccc1	-0.1%	28.9	?	5.62µM*	9.8%
Cc1cc(O)c(C(C)C)cc1N=Cc1ccccc1O	-0.4%	-7.2	-81.6%	?	5.0%
O=C(C1CCCN(c2ncnc3c2nc2n3CCCCC2)C1)N1CCN(c2ccc(Cl)cc2)CC1 (stereo unspecified)	0.1%	-13.7	4.5%	2.3%	?
COc1ccccc1NC(=S)NC(=O)C(C)(C)C	-0.4%	29.5	23.4%	-3.3%	?
NC(=S)N/N=C/c1cn(-c2ccccc2)nc1-c1cccnc1	5.1%	4.5	6.31µM*	8.91µM*	1.9%
CSCCC(=O)N1CCN(CC(=O)N2CCCC2)CC1	0.1%	1.0	2.82µM*	-13.5%	?
CCOC(=O)C1=C(C)NC(=S)NC1c1cc(C)sc1C (stereo unspecified)	0.2%	31.4	0.1%	-3.2%	-13.3%
C/C(N)=C(/C#N)C(=O)COC(=O)CCSc1ccccc1Cl	-0.1%	8.4	11.2µM*	?	0.0%
O=C(/C=C/c1cc([N+](=O)[O-])ccc1OC(F)F)NCc1ccc(Cl)cc1	0.4%	7.3	22.9%	-2.5%	-19.5%
CCC1=NN(C(=O)C(=O)NCCc2ccccc2)C(O)(C(F)(F)F)C1 (stereo unspecified)	0.2%	-9.5	0.631µM*	1.78µM*	1.7%
C/C(=N\Nc1nc(C)cc(-c2ccccc2)n1)c1ccc(F)cc1	3.2%	24.3	3.16µM*	7.08µM*	-5.7%
COc1ccccc1CNCC(O)Cn1c2ccccc2c2ccccc21 (stereo unspecified)	-1.5%	-1.3	?	?	?
Nc1nnnn1/N=C/C=C/c1ccccc1	0.4%	-5.8	22.7%	5.8%	?
COc1cc(OC)cc(C(=O)NC(=S)Nc2ccc3[nH]c(=O)[nH]c3c2)c1	0.8%	0.1	3.3%	2.2%	-8.7%
CCN(CC)S(=O)(=O)c1ccc(N2CCOCC2)c(NC(=O)CC23CC4CC(CC(Br)(C4)C2)C3)c1	-0.4%	6.2	5.0%	4.3%	9.2µM*

Compound activity as filed in PubChem BioAssay.
